Columns and labels:
Test in all cases: DAPPL (digital affinity profiling via proximity ligation, sequencing); 10 mM Tris-HCl pH 7.5, 50 mM NaCl, 1 mM DTT, 4% glycerol, room temperature, 30 min; GST-TFs on glutathione beads, 16-mer random dsDNA library, 0.1% formaldehyde crosslink after washing; high values mean tight binding
[1] = target: T1, FLI1 (Homo sapiens, UniProt Q01543 1-452); conditions: protein: recombinant; tags: N-terminal GST; dsDNA, one strand shown
T1 sequence: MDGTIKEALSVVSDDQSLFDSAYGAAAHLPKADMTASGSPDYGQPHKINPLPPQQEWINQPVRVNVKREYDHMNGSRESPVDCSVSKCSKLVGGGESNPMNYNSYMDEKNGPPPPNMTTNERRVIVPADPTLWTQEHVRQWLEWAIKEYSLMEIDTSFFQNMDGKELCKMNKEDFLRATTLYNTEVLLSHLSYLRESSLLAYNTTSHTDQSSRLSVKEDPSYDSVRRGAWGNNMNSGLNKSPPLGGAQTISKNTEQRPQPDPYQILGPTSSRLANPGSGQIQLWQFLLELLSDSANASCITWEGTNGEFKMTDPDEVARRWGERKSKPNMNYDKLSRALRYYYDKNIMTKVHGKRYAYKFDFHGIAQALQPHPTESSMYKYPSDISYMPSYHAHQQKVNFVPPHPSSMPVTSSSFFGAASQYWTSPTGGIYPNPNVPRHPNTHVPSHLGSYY
How it was run: (§1)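 Beads coated with glutathione captured GST-fused human transcription factors that had been expressed in yeast, and the factors were then given DNA barcodes and pooled with a tag-only sample. The pools were incubated with 200 nmole of a random double-stranded 16-mer DNA library in Tris/NaCl/DTT/glycerol buffer for 30 min at room temperature, washed, crosslinked with 0.1% formaldehyde and proximity-ligated with BsaI/T4 ligase at 37 °C for 1 h. PCR amplification and Illumina NextSeq500 sequencing came last. Binding signal is each hexamer's read frequency for a factor divided by its frequency for the tag-only sample.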

[2] = target: T2, ELK1 (Homo sapiens, UniProt P19419 1-428); conditions: protein: recombinant; tags: N-terminal GST; dsDNA, one strand shown
T2 sequence: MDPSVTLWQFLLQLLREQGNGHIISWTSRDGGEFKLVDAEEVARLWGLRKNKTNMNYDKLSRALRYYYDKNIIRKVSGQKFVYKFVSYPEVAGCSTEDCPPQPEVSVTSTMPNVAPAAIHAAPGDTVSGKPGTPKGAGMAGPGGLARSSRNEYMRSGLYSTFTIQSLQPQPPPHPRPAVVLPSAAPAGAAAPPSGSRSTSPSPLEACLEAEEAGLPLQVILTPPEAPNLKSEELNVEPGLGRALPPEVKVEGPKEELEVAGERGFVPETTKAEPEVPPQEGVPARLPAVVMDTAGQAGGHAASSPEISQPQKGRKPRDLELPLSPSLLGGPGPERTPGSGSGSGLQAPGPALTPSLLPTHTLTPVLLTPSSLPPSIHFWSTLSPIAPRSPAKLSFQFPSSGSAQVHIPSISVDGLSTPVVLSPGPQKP
How it was run: as §1

[3] = target: T3, GABPA (Homo sapiens, UniProt Q06546 1-454); conditions: protein: recombinant; tags: N-terminal GST; dsDNA, one strand shown
T3 sequence: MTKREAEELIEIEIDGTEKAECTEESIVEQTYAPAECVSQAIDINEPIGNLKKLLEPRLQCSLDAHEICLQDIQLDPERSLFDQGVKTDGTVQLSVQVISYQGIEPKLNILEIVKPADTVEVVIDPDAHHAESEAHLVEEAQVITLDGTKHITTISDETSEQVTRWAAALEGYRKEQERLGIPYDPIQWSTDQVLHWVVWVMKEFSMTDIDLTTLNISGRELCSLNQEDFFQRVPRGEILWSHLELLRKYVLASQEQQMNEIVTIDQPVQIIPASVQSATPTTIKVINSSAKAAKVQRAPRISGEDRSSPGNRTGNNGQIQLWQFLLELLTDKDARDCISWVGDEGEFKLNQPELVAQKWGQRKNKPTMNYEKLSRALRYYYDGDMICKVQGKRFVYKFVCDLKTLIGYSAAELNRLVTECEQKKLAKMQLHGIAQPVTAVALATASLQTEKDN
How it was run: as §1

[4] = target: T4, ERG (Homo sapiens, UniProt P11308 1-479); conditions: protein: recombinant; tags: N-terminal GST; dsDNA, one strand shown
T4 sequence: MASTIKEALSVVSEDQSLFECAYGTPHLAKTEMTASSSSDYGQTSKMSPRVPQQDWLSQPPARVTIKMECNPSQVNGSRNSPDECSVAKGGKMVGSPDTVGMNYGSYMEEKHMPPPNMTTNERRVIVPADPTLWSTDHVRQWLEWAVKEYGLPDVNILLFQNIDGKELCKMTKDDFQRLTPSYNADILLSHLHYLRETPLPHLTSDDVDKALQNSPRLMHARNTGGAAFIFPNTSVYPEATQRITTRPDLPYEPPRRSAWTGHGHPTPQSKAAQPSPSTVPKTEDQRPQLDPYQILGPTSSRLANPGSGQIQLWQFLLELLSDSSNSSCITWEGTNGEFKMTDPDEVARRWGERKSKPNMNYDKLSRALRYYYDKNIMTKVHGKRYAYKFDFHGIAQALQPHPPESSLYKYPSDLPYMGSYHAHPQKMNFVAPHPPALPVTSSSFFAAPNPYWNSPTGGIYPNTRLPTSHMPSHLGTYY
How it was run: as §1

[5] = target: ELF1 (Homo sapiens, UniProt P32519 1-619); conditions: protein: recombinant; tags: N-terminal GST; dsDNA, one strand shown
ELF1, sequence (P32519 whole entry): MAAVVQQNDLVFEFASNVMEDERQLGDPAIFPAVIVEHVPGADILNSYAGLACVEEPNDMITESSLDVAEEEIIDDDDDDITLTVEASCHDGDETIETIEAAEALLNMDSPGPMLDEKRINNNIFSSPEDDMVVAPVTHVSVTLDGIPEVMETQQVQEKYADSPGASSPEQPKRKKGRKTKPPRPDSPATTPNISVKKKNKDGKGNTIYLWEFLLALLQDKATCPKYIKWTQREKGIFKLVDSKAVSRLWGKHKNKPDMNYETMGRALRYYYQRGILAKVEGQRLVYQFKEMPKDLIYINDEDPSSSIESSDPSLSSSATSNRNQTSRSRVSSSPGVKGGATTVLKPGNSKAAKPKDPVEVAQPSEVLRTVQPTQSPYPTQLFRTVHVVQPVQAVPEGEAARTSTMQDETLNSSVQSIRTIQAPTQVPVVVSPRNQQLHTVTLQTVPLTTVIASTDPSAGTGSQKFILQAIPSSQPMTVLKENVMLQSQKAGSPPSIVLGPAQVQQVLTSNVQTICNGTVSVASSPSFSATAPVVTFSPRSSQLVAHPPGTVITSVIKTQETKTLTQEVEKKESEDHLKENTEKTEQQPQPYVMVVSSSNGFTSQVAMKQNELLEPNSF
How it was run: as §1

[6] = target: T5, EHF (Homo sapiens, UniProt Q9NZC4 1-300); conditions: protein: recombinant; tags: N-terminal GST; dsDNA, one strand shown
T5 sequence: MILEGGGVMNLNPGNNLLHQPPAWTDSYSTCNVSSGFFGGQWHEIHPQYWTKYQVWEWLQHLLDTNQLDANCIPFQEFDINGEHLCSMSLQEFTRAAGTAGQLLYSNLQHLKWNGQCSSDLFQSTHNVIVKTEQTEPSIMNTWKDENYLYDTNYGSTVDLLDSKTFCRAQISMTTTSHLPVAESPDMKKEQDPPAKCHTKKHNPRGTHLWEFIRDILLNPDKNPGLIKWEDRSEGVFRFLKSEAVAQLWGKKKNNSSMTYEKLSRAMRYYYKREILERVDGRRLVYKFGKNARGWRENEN
How it was run: as §1

[7] = target: SPI1 (Homo sapiens, UniProt P17947 1-270); conditions: protein: recombinant; tags: N-terminal GST; dsDNA, one strand shown
How it was run: as §1

[8] = target: SPIB (Homo sapiens, UniProt Q01892 1-262); conditions: protein: recombinant; tags: N-terminal GST; dsDNA, one strand shown
SPIB, sequence (Q01892 whole entry): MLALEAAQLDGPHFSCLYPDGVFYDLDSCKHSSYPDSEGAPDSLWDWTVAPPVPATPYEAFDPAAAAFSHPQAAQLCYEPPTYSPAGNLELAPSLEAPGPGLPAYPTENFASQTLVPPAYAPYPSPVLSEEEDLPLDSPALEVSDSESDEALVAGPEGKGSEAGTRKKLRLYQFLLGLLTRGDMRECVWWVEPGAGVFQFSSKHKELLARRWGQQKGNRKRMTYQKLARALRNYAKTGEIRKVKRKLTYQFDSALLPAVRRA
How it was run: as §1

[9] = target: T6, ELK3 (Homo sapiens, UniProt P41970 1-407); conditions: protein: recombinant; tags: N-terminal GST; dsDNA, one strand shown
T6 sequence: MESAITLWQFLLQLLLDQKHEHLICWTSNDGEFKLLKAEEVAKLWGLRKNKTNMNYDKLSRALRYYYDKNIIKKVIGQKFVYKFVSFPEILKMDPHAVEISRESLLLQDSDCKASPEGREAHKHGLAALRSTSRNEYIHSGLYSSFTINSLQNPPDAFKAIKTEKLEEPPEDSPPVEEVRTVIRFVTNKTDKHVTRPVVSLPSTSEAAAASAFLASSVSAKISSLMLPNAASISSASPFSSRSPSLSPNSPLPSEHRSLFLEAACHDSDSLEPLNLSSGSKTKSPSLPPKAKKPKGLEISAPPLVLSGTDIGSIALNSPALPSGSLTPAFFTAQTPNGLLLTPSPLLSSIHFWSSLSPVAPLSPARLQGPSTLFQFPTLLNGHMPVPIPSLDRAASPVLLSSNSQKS
How it was run: as §1

[10] = target: T7, FEV (Homo sapiens, UniProt Q99581 1-238); conditions: protein: recombinant; tags: N-terminal GST; dsDNA, one strand shown
T7 sequence: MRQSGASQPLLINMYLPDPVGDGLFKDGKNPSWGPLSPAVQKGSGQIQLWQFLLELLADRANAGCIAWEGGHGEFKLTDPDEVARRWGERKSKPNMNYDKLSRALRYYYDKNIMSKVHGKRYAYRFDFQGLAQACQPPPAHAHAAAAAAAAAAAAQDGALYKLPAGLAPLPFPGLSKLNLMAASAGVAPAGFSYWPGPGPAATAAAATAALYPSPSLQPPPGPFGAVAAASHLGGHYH
How it was run: as §1

[11] = target: ETV5 (Homo sapiens, UniProt P41161 1-510); conditions: protein: recombinant; tags: N-terminal GST; dsDNA, one strand shown
ETV5, sequence (P41161 whole entry): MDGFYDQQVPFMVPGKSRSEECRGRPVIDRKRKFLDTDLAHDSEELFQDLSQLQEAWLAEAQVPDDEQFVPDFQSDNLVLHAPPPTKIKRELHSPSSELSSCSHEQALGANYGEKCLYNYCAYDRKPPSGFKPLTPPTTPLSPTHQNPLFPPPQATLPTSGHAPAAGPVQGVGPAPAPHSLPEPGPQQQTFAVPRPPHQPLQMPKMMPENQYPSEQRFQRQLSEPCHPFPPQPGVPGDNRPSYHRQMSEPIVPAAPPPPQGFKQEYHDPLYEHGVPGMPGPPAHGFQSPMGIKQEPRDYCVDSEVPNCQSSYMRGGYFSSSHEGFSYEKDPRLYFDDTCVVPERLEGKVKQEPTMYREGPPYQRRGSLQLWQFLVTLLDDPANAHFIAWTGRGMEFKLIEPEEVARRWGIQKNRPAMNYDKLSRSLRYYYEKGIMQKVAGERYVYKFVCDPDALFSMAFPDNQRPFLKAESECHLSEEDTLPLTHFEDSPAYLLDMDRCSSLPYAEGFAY
How it was run: as §1

[12] = target: HSF1 (Homo sapiens, UniProt Q00613 1-529); conditions: protein: recombinant; tags: N-terminal GST; chain copies: 3; dsDNA, one strand shown
HSF1, sequence (Q00613 whole entry): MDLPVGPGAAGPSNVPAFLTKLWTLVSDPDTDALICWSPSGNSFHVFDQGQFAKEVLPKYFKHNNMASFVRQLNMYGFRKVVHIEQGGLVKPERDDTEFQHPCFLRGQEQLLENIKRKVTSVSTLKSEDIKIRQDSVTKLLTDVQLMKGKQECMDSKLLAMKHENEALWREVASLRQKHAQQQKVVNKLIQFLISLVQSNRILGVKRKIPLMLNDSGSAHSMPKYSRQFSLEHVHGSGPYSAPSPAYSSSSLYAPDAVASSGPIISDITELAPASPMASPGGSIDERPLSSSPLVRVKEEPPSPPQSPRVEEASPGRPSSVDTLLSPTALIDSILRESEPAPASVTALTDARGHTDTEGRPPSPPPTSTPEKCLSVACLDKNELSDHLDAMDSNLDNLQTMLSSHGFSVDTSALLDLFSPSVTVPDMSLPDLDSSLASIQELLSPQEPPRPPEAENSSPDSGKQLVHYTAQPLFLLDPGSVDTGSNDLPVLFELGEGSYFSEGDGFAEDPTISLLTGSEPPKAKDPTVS
How it was run: as §1

[13] = target: T8, SPIC (Homo sapiens, UniProt Q8N5J4 1-248); conditions: protein: recombinant; tags: N-terminal GST; dsDNA, one strand shown
T8 sequence: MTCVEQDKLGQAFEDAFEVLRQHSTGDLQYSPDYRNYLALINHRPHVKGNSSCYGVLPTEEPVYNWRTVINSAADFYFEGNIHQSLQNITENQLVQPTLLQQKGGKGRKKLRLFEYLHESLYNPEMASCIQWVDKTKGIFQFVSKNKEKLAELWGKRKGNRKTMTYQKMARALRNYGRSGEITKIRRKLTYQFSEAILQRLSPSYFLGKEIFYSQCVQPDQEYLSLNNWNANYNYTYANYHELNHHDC
How it was run: as §1

[14] = target: ELF4 (Homo sapiens, UniProt Q99607 1-663); conditions: protein: recombinant; tags: N-terminal GST; dsDNA, one strand shown
ELF4, sequence (Q99607 whole entry): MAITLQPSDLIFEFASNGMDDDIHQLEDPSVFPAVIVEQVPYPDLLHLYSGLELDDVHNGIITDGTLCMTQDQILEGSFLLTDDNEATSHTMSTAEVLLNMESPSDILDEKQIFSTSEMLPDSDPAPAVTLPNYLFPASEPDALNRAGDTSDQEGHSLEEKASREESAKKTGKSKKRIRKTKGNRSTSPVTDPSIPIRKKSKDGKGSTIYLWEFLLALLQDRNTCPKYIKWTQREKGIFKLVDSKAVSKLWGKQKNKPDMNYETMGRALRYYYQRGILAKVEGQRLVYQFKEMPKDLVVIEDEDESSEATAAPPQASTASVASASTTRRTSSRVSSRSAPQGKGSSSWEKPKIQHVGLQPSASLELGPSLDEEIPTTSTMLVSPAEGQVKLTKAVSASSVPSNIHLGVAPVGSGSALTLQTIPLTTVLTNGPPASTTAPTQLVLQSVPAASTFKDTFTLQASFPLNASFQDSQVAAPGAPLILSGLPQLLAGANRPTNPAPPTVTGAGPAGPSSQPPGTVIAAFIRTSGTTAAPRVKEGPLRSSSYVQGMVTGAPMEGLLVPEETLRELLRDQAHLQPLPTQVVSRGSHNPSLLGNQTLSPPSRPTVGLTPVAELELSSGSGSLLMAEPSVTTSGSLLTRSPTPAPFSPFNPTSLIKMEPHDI
How it was run: as §1

[15] = target: T9, ELK4 (Homo sapiens, UniProt P28324-2 1-405); conditions: protein: recombinant; tags: N-terminal GST; dsDNA, one strand shown
T9 sequence: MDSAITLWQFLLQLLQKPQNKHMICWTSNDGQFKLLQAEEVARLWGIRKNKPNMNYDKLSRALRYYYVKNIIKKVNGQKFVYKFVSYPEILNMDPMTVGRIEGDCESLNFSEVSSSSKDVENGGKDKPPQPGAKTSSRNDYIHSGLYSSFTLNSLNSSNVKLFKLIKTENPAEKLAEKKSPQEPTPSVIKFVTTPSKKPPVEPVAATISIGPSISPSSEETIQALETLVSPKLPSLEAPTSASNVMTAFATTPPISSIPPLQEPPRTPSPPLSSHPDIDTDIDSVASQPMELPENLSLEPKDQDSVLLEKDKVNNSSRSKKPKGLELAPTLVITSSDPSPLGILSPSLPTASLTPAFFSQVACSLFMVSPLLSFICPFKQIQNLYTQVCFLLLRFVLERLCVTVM
How it was run: as §1

[16] = target: T10, ETV2 (Homo sapiens, UniProt O00321 1-342); conditions: protein: recombinant; tags: N-terminal GST; dsDNA, one strand shown
T10 sequence: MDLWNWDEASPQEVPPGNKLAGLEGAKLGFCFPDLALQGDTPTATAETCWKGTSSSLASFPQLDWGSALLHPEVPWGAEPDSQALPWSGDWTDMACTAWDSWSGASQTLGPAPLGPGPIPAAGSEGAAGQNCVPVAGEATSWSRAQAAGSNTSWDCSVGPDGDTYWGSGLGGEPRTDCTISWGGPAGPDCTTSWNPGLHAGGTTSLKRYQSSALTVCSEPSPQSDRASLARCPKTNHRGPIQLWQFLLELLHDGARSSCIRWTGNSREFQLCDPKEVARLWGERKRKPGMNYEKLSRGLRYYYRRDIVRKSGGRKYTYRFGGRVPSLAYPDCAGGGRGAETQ
How it was run: as §1

[17] = target: T11, ELF3 (Homo sapiens, UniProt P78545 1-371); conditions: protein: recombinant; tags: N-terminal GST; dsDNA, one strand shown
T11 sequence: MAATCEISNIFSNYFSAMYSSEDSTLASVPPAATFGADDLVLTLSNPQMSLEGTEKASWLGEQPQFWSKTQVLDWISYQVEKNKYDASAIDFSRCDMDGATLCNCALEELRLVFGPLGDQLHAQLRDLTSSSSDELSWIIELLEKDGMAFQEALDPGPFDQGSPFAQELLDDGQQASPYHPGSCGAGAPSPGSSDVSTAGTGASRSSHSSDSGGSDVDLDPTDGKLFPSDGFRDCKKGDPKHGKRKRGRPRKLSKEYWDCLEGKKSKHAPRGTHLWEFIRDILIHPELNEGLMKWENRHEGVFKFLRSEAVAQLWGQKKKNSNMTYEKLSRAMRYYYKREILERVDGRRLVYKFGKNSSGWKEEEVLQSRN
How it was run: as §1

[18] = target: CRX (Homo sapiens, UniProt O43186 1-299); conditions: protein: recombinant; tags: N-terminal GST; dsDNA, one strand shown
CRX, sequence (O43186 whole entry): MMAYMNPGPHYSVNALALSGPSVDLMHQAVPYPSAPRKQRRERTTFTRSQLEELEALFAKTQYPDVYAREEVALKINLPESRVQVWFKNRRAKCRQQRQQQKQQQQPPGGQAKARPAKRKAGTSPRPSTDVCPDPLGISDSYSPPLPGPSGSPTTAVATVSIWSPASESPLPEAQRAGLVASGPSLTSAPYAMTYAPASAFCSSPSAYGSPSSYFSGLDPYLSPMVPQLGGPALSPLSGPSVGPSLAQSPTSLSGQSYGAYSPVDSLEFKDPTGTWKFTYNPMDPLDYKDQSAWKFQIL
How it was run: as §1

[19] = target: ETV1 (Homo sapiens, UniProt P50549 1-477); conditions: protein: recombinant; tags: N-terminal GST; dsDNA, one strand shown
ETV1, sequence (P50549 whole entry): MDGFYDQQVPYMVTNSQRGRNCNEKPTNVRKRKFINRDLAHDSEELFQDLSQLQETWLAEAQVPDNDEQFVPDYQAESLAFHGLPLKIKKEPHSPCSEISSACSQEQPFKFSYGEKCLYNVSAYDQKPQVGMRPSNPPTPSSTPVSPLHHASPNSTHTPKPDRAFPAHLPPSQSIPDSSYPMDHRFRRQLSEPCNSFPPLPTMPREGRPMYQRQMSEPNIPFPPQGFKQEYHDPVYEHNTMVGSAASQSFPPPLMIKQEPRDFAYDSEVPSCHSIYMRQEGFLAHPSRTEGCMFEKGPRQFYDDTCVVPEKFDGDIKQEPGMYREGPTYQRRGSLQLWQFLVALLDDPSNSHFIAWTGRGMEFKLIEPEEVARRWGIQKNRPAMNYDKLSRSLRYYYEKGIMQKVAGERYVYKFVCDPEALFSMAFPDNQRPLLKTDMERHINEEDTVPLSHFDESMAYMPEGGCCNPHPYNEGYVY
How it was run: as §1

Sequence: ACCCTC
- binding signal [1]: 1.2 fold enrichment (6-mer frequency, TF over GST control)
- binding signal [2]: 1.27 fold enrichment (6-mer frequency, TF over GST control)
- binding signal [3]: 1.15 fold enrichment (6-mer frequency, TF over GST control)
- binding signal [4]: 1.1 fold enrichment (6-mer frequency, TF over GST control)
- binding signal [5]: 1.13 fold enrichment (6-mer frequency, TF over GST control)
- binding signal [6]: 1.1 fold enrichment (6-mer frequency, TF over GST control)
- binding signal [7]: 1.12 fold enrichment (6-mer frequency, TF over GST control)
- binding signal [8]: 1.14 fold enrichment (6-mer frequency, TF over GST control)
- binding signal [9]: 1.31 fold enrichment (6-mer frequency, TF over GST control)
- binding signal [10]: 1.15 fold enrichment (6-mer frequency, TF over GST control)
- binding signal [11]: 1.2 fold enrichment (6-mer frequency, TF over GST control)
- binding signal [12]: 1.11 fold enrichment (6-mer frequency, TF over GST control)
- binding signal [13]: 1.24 fold enrichment (6-mer frequency, TF over GST control)
- binding signal [14]: 1.25 fold enrichment (6-mer frequency, TF over GST control)
- binding signal [15]: 1.01 fold enrichment (6-mer frequency, TF over GST control)
- binding signal [16]: 1.15 fold enrichment (6-mer frequency, TF over GST control)
- binding signal [17]: 1.12 fold enrichment (6-mer frequency, TF over GST control)
- binding signal [18]: 1.11 fold enrichment (6-mer frequency, TF over GST control)
- binding signal [19]: 1.14 fold enrichment (6-mer frequency, TF over GST control)
